In PubChem BioAssay AID504852 (Southern Research Specialized Biocontainment Screening …, 2011):
Measured potencies and affinities stand elsewhere. Calls of active or inactive are those of the source. No rule for the calls is given here.

Test: THP-1 cell cytotoxicity, dose response, cytotoxicity control, set 3 (AID 504852)
Details: THP-1 cell viability, cytotoxicity CC50; series mostly up to 100 µM

Row | Compound | outcome
1 | O=C(CSc1nc2ccccc2c(=O)[nH]1)NC1CCCC1 | inactive
2 | CCOC(=O)CSc1nc(C)c(C)c(=O)[nH]1 | inactive
3 | CN(C)C(=O)CSc1nc2ccccc2c(=O)[nH]1 | inactive
4 | Cc1nc(SCC(N)=O)[nH]c(=O)c1C | inactive
5 | Cc1[nH]c(=S)[nH]c(=O)c1C | inactive
6 | O=c1[nH]c(SCc2ccccc2Cl)nc2c1CCCC2 | inactive
7 | O=C(CSc1nc2ccccc2c(=O)[nH]1)N1CCOCC1 | inactive
8 | Cc1cnc(SCC(=O)NC2CCCCC2)[nH]c1=O | inactive
9 | COc1cccc(NC(=O)CSc2nc3c(c(=O)[nH]2)CCC3)c1 | inactive
10 | Cc1cc(=O)[nH]c(SCC(=O)NC2CCCCC2)n1 | inactive
11 | Cc1nc(SCc2ccccc2Cl)[nH]c(=O)c1C | inactive
12 | Cc1ccc(NC(=O)CSc2nc3ccccc3c(=O)[nH]2)cc1Cl | inactive
13 | Cc1cc(=O)[nH]c(=S)[nH]1 | inactive
14 | Cn1c(SCC(=O)NC2CCCCC2)nc2ccccc2c1=O | inactive
15 | CN1CCC(NC(=O)CSc2nc3ccccc3c(=O)[nH]2)CC1 | inactive
16 | O=C(CSc1nccc(=O)[nH]1)NC1CCCCC1 | inactive

Row | Compound | outcome
17 | O=c1[nH]c(=S)[nH]c2ccccc12 | inactive
18 | O=C(CSc1nc2ccccc2c(=O)[nH]1)NC1CCCCC1 | inactive
19 | Cc1nc(SCC(=O)NCCC(C)C)[nH]c(=O)c1C | inactive
20 | O=C(CSc1ncccn1)NC1CCCCC1 | inactive
21 | COc1ccc(NC(=O)CSc2nc3ccccc3c(=O)[nH]2)cc1 | inactive
22 | CC(C)CCNC(=O)CSc1nc2c(c(=O)[nH]1)CCC2 | inactive
23 | NC(=O)CSc1nc2ccccc2c(=O)[nH]1 | inactive
24 | CCC(Sc1nc2ccccc2c(=O)[nH]1)C(=O)Nc1cccc(OC)c1 (stereo unspecified) | inactive
25 | Cc1c[nH]c(=S)[nH]c1=O | inactive
26 | CCC(Sc1nc2c(c(=O)[nH]1)CCC2)C(=O)Nc1cccc(OC)c1 (stereo unspecified) | inactive
27 | O=C(CSc1nc2c(c(=O)[nH]1)CCC2)NC1CCCCC1 | inactive
28 | Nc1cc(=O)[nH]c(SCC(=O)NC2CCCCC2)n1 | inactive
29 | CCSc1nc(C)c(C)c(=O)[nH]1 | inactive
30 | Cc1nc(SCC(=O)NC2CCCC2)[nH]c(=O)c1C | inactive
31 | CC(C)NC(=O)CSc1nc2ccccc2c(=O)[nH]1 | inactive
